In PubChem BioAssay (NCATS):
Records with an inconclusive call do not appear. Active and inactive are the calls of the source. The call rests on the fitted dose curve; in most records, active means well fitted activation curve with a large enough effect; inconclusive means small, poorly fitted or top-dose-only effect; inactive means flat fitted curve, though single readings scatter.

experiment: Cellular Toxicity (caspase-3) Hek293 (AID 664); details: HEK293 caspase-3 activation, DMSO = 0%, 100 µM tamoxifen = 100%; series mostly up to 92.2 µM;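 further: cells exposed to compound for 16 h at 37 °C before readout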
Source text: NIH Chemical Genomics Center [NCGC]
NIH Molecular Libraries Screening Centers Network [MLSCN]
National Institutes of Environmental Health Sciences [NIEHS]
National Toxicology Program [NTP]
We have developed a 1536-well cell-based assay for quantitative high throughput screening (qHTS) against a number of cell lines to determine in vitro caspase 3/7 of small molecules. This particular assay uses the Hek 293 cell line which is derived from human embryonic kidney cells.
NCGC Assay Protocol Summary:
The Caspase-Glo 3/7 assay (Promega) is a homogeneous method to measure caspase-3 and caspase-7 activities in cultured cells. The quantitation of caspase 3/7 activity is based on the cleavage of a peptide-aminoluciferin substrate. After caspase cleaves the substrate the free aminoluciferin is liberated and serves as the substrate of luciferase, which generates the light. The luminescent signal is proportional to amount of caspase 3/7 activity present.
Using the Caspase-Glo 3/7 assay, the amount of caspase 3/7 activity was measured in the Hek 293 cell line with complete culture medium following compound treatment for 16 hours. The assay was performed in opaque white 1536-well plates. In the screen, tamoxifen and doxorubicin were used as positive controls. Library compounds were measured for their ability to cause the activation of caspase 3/7 in the cell line, as reflected by an increase in luminescence signal, in a concentration-dependent manner. Data were normalized to the controls for basal activity (DMSO only) and 100% stimulation (100 uM tamoxifen). AC50 values were determined from concentration-response data modeled with the standard Hill equation.
qHTS protocol for caspase 3/7 assay in Hek 293 cells
[Step] [Parameter] [Value] [Description]
2. Time; 5 hr; 37 °C incubation
4. Controls; 23 nL; Tamoxifen 0.23 uM to 100 uM & Doxorubicin 7.0 pM to 100 uM
5. Time; 16 hr; 37 °C incubation
6. Reagent; 5 uL; Caspase-Glo 3/7 reagent
7. Time; 20 min; Room Temperature
8. Detection; Luminescence; Viewlux plate reader
Keywords: caspase 3/7, apoptosis, Hek 293 cell line, luminescence, NTPHTS, NTPHTS_NCGC, NIEHS, EPA, DSSTox, MLSMR, MLSCN, NIH Roadmap, qHTS, NCGC

Compound	outcome
O=C(O)CCCc1ccc(N(CCCl)CCCl)cc1	inactive
O=P1(N(CCCl)CCCl)NCCCO1 (stereo not drawn)	inactive
Oc1ccc(Cl)cc1	inactive
Nc1ccccc1	inactive
CC(C)NC(C)C	inactive
COP(=S)(OC)Oc1ccc(SC)c(C)c1	inactive
C[C@]12CCC(=O)C=C1CC[C@@H]1[C@@H]2CC[C@@]2(C)[C@H]1CC[C@]2(C)O	inactive
COC(=O)C(c1ccccc1)C1CCCCN1 (stereo not drawn)	inactive
CC(C)c1cccc(C(C)C)c1O	inactive
C[C@]1(O)CC[C@H]2[C@@H]3CCC4=CC(=O)CC[C@]4(C)[C@@]3(F)[C@@H](O)C[C@@]21C	inactive
CN1C[C@H](C(=O)N[C@]2(C)O[C@@]3(O)[C@@H]4CCCN4C(=O)[C@H](Cc4ccccc4)N3C2=O)C=C2c3cccc4[nH]cc(c34)C[C@H]21	inactive
CCC(C)(C)c1ccc(O)cc1	inactive
CCOC(=O)CC(SP(=S)(OC)OC)C(=O)OCC (stereo not drawn)	inactive
Nc1ccccc1C(=O)O	inactive
COc1cc(OC)c(OC)cc1C=O	inactive
CCCC(C)(COC(N)=O)COC(N)=O	inactive
NCCc1ccc(O)cc1	inactive
C[C@]12CCC(=O)C=C1CC[C@@H]1[C@@H]2CC[C@]2(C)C(=O)CC[C@@H]12	inactive
